Median seed-adjusted z-score data for 109 sequences are collected here from PubChem BioAssay AID1347426 (Functional Genomics Laboratory (NCATS/FGL), 2020).

Hit rate of the full screen: of about 31,000 sequences, about 1,400 (4.5%) were called active.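 How the source made its calls: active means median seed-adjusted z-score above 1 or below -1; inactive means the rest.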 This excerpt belongs to a sample that is enriched for actives.

This test is described as follows: Novel Modifiers of Survival Motor Neuron (SMN) Protein: Gene Identification via Genome-wide siRNA Screen.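 Further: luminescence tracks full-length SMN protein made from the SMN2 reporter.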 The conditions noted are these: HEK293T SMN2-luciferase reporter, siRNA knockdown, 72 h; actives lie on both sides. The procedure, abridged: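 Steps: spot 1 pmol siRNA, add Lipofectamine RNAiMax in serum-free DMEM, seed HEK293T SMN2–luciferase reporter cells; incubate 72 h at 37 °C; add ONE-Glo; normalize luminescence to control siRNA, log10, MAD. Candidates: |MAD| > 1.0.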
On the technique in general: In a reporter assay the amount or activity of a reporter protein is the signal.
For GCAUUGGGAUGUACUUGUATT against LRP12, the median seed-adjusted z-score was 0.416 (inactive).

As for GAAAGACUUGUUUAUAUUATT against ADRB1, the median seed-adjusted z-score was 1.06 (active).

Regarding CCACAUGACUUAUUAUGCATT against DCN, the median seed-adjusted z-score is 0.326 (inactive).

With CUUGCAAUGUCGAAGCUUATT against CDH8, the median seed-adjusted z-score was 0.169 (inactive).

In the case of GAGUUAUGCAAGACAGUAUTT against MYSM1, the median seed-adjusted z-score is -0.116 (inactive).

Consider GCCUCAUCGUUCUGCAGAATT against ZNF628, for which the median seed-adjusted z-score is -0.121 (inactive).

With ACAGCCGCAUGAACAAGGATT against B3GNT7, the median seed-adjusted z-score is -1.05 (active).

In the case of UGAGGACAAGGAUUUGGAATT against EIF2S2, the median seed-adjusted z-score was 0.576 (inactive).

As for AGUAUGUGCUGAUCCGAGUTT against PHPT1, the median seed-adjusted z-score was 1.27 (active).

In the case of CAUCAAUGACUCACCCUUUTT against RTN4R, the median seed-adjusted z-score is -0.536 (inactive).

Take GGCACUAUUCUGCUAAGAATT against RAPGEF5: the median seed-adjusted z-score was 0.529 (inactive).

Turning to CUACCAGCAUGUGAUGUUUTT against CH25H, the median seed-adjusted z-score was -0.264 (inactive).

As to GAGCUGCAACUGACAUCUUTT against PLTP, the median seed-adjusted z-score was 1.09 (active).

As to GGUUCUCUUGCAUUACUUUTT against GLP2R, the median seed-adjusted z-score is 0.492 (inactive).

As to CGCUAUCCCAAUCGCUUUATT against CYB5R1, the median seed-adjusted z-score was 0 (inactive).

GGAUUUGCCUUACCACUAATT against PPP2R5C: the median seed-adjusted z-score is 1.14 (active).

CGACUUGUUGUAUAAGUAUTT against DYNC1LI2: the median seed-adjusted z-score is -0.491 (inactive).

For the sequence CAUCCAGCCCUUAUACAAATT against RBM24, the median seed-adjusted z-score is 0.0471 (inactive).

On to GAAACAGUGCUGAAGCCUUTT against RYBP, for which the median seed-adjusted z-score is 0.831 (inactive).

Regarding GAAAGACUCUUACCAUUUUTT against SSBP4, the median seed-adjusted z-score is 0.254 (inactive).

On to UGACGUGCACAGGAAGAAATT against OXCT2, for which the median seed-adjusted z-score was -0.449 (inactive).

As to GGAGCUACUGAGAACAUAATT against HOXD4, the median seed-adjusted z-score is 0.566 (inactive).

GAACUGCUCAGGACUAUAATT against TBRG1: the median seed-adjusted z-score is -1.47 (active).

For the sequence GAACCUCUCUGAAACUGCUTT against PBLD, the median seed-adjusted z-score is -0.0809 (inactive).

As to GAAGGAUUUUGAGCCCGAATT against LETM1, the median seed-adjusted z-score is -0.491 (inactive).

As to GGCUGCACAUAUACCUUAATT against RRN3, the median seed-adjusted z-score is 0.0382 (inactive).

As to CCCUCGAGCAUGUUCCAAATT against PRPF6, the median seed-adjusted z-score is -1.06 (active).

In the case of GGACAAAGACUGGUACGUUTT against HTT, the median seed-adjusted z-score was -0.234 (inactive).

Consider GCCUGCAAGUGUCCCAAAATT against NTN1, for which the median seed-adjusted z-score is -0.0419 (inactive).

Regarding GACUGAAUGAUAUGAAAGATT against RHOQ, the median seed-adjusted z-score was -0.328 (inactive).

As to GAAUAUUCUCGAUUUAAUATT against PPP1R3D, the median seed-adjusted z-score is 0 (inactive).

With GGAUGAUUCGGAAGGUGAATT against ZNF467, the median seed-adjusted z-score is 0 (inactive).

On to GGAUGCGUUGAAUAAGUUUTT against MGAT4A, for which the median seed-adjusted z-score is 0.134 (inactive).

Consider CCACCUGUACAGCACGGUATT against TGFB1I1, for which the median seed-adjusted z-score was 0.887 (inactive).

Turning to GAAAAUGUGGGAUCAAGAATT against COQ7, the median seed-adjusted z-score is 0.159 (inactive).

Consider GAGCAUGUUUUUACCCUUUTT against MGC17403, for which the median seed-adjusted z-score is 0.204 (inactive).

For the sequence CAUGAACCCAGUGAAGAUATT against IRF6, the median seed-adjusted z-score was -1.79 (active).

Turning to GCUCUAAGGUUACGGAAGATT against MCOLN2, the median seed-adjusted z-score was -0.0234 (inactive).

Regarding CCUCGUUUGACAUCCACUATT against CTSD, the median seed-adjusted z-score was -0.282 (inactive).

Consider GUUUCUCAGUACUUCCAGATT against APOA2, for which the median seed-adjusted z-score was -0.297 (inactive).

GACGACUUCUUGAACAGAATT against ZNF207: the median seed-adjusted z-score is -3.1 (active).

As to GCAACAGCAUUAUGACCCATT against COL10A1, the median seed-adjusted z-score is -0.0291 (inactive).

Turning to CCAAGAUGCGAUCCUCCAATT against HOXA4, the median seed-adjusted z-score was 0.194 (inactive).

Take CCGUAUGAAUGUAAGUAUUTT against ZNF441: the median seed-adjusted z-score was 0.578 (inactive).

Take GAGAUGAACCGGAACAUCATT against LOC650864: the median seed-adjusted z-score was 0.214 (inactive).

On to GCACGAAUUUCAGCACCAATT against HOXD1, for which the median seed-adjusted z-score is 0.144 (inactive).

Turning to GCAGCUACAGGUCAUCUCATT against DGAT2, the median seed-adjusted z-score is 0.195 (inactive).

As to GGAAGUAUUAGGGUACAAATT against SOS2, the median seed-adjusted z-score was 0.3 (inactive).

As to GCUCGUAGUUGGGAUAACATT against FRAP1, the median seed-adjusted z-score is -1.02 (active).

For CUUGGAUACAGAUACGUUUTT against TLK1, the median seed-adjusted z-score is -0.0133 (inactive).

As to ACAUGGACAAUGCCGCAGATT against HSPBP1, the median seed-adjusted z-score is 0.368 (inactive).

As for CUAUCACCUGGACUGUAUATT against RNF11, the median seed-adjusted z-score is -0.365 (inactive).

In the case of CAUAGACUCUUACACCACATT against SC4MOL, the median seed-adjusted z-score was -0.0194 (inactive).

Turning to GAACAUAUCAAGACCGGUUTT against MED30, the median seed-adjusted z-score is -2.06 (active).

For CACUAGCAGUUGCAAGUAATT against RAB3GAP2, the median seed-adjusted z-score is 0.0583 (inactive).

As for GGUUCGGCAUGAGUGUGAATT against ZNF187, the median seed-adjusted z-score was 0.419 (inactive).

On to CCAAGAUUGUCACUCUGGATT against E2F7, for which the median seed-adjusted z-score was -0.0972 (inactive).

In the case of GUACCAGUCCAGUCCAUGATT against CDKN2D, the median seed-adjusted z-score is -0.455 (inactive).

As to GGCUAUACAUGGAUAGCAATT against SLITRK1, the median seed-adjusted z-score is 0.215 (inactive).

On to CUCUAGGAGUGACCACGAATT against LYPLAL1, for which the median seed-adjusted z-score is -0.425 (inactive).

For GCAGCUGUUUGGAACCAAATT against TRIM47, the median seed-adjusted z-score was 0.707 (inactive).

With GCUAUUUCCAGCGAAUAUATT against CNOT1, the median seed-adjusted z-score was 1.2 (active).

Consider GGAUGAGAAGAGACGUAGATT against DNMT1, for which the median seed-adjusted z-score is 0.185 (inactive).

As for CCAAUAUUGUGGAUCCUUUTT against HTR4, the median seed-adjusted z-score is 0.444 (inactive).

In the case of UGACCAUCGUCUACAAGAATT against COPZ2, the median seed-adjusted z-score was -1.23 (active).

Regarding GGCCUAACCAUAUGCCUAUTT against SS18, the median seed-adjusted z-score was 0.34 (inactive).

For the sequence CCAAAAUGUUUCAUCCAAATT against UBE2B, the median seed-adjusted z-score was 0.333 (inactive).

On to GUGUCUCUGCUCUAAGUAATT against B4GALT1, for which the median seed-adjusted z-score is 0 (inactive).

In the case of GAAGAGCCGUAUGAUCGAATT against ZNF432, the median seed-adjusted z-score was -0.124 (inactive).

In the case of CCAUGCUGGAGAUCAAGAATT against PRKAG3, the median seed-adjusted z-score is -1.03 (active).

On to GAAACCUGCUGAUCUACGATT against CREB3L2, for which the median seed-adjusted z-score was -0.192 (inactive).

Regarding AAAAGAACGAGGAAGUUAUTT against CACNG2, the median seed-adjusted z-score is 0.00759 (inactive).

With AGGCCUUUCUGGGACCUUATT against ZP4, the median seed-adjusted z-score is 0.0498 (inactive).

As to AGGCCCUAGUGCUCAGAUATT against MMS19, the median seed-adjusted z-score was 0.0142 (inactive).

With UUGUGGAUGUUGAACCUAATT against SNRPD1, the median seed-adjusted z-score is -2.97 (active).

As to CUAAGAUGGUUAUCAAGAATT against SLC1A2, the median seed-adjusted z-score is 0.249 (inactive).

Consider AGCUGACCGAGUUCCUGCATT against GAL3ST1, for which the median seed-adjusted z-score was 0.263 (inactive).

Take GGGACAUCCGAGAUCCUAATT against LAMB1: the median seed-adjusted z-score is 1.07 (active).

Turning to GGUUGACUCAGAUACUACATT against CENPE, the median seed-adjusted z-score was 0.298 (inactive).

On to GGAGUUACAUCAGACCUAUTT against MOGAT1, for which the median seed-adjusted z-score was 0.293 (inactive).

Turning to GCAUCGGCAUUGAAGGCUUTT against ALOX15B, the median seed-adjusted z-score is 0.156 (inactive).

For the sequence GGCGACUGUUUAUACAUGATT against ALDH7A1, the median seed-adjusted z-score was -0.406 (inactive).

As to GUGUUUUUGUAGUUACCUATT against TSEN34, the median seed-adjusted z-score was 0.918 (inactive).

Regarding CGAAGGAAAUGUACAGCAATT against SLC25A42, the median seed-adjusted z-score was -1.02 (active).

For CAGGAGUGAUUAAACGGUUTT against GNAI3, the median seed-adjusted z-score is 0.0656 (inactive).

Take GGAGGGCAUUGUCACUAAATT against MCM3: the median seed-adjusted z-score was 0.339 (inactive).

On to GGUAGCUUCUGAUAAUGAUTT against LEO1, for which the median seed-adjusted z-score was 1.2 (active).

Regarding GCUUUCUACAAGUAUAAGATT against ERO1LB, the median seed-adjusted z-score is 0.565 (inactive).

Take GUAUGUCACCUAUCACUGUTT against SLC25A38: the median seed-adjusted z-score was 0 (inactive).

Regarding CAGUAGAUGUGGAAAAGGATT against PTK2B, the median seed-adjusted z-score was 1.71 (active).

On to GCGCUUCUGGUGUACGACATT against RAB17, for which the median seed-adjusted z-score was 0.473 (inactive).

GAAGCAGAGGACAACAUGATT against SNRPD3: the median seed-adjusted z-score was -2.69 (active).

On to UCAUGCUCAUUGGGAAUAATT against RAB2B, for which the median seed-adjusted z-score is 0.882 (inactive).

As to GCCUGGUUUUGGAUACAAATT against LTA4H, the median seed-adjusted z-score was -0.742 (inactive).

Consider GUCUCGCUGUGAUAGAUCATT against ELN, for which the median seed-adjusted z-score is -0.149 (inactive).

Regarding CGCAAUAACUGUUUGGUAUTT against EGLN1, the median seed-adjusted z-score is 2.05 (active).

As for ACAAGGACUAUUACAGAUATT against PLA2G2D, the median seed-adjusted z-score was 0.361 (inactive).

With GCAUGGUCAUAGGCCUGAUTT against CYB561, the median seed-adjusted z-score is 0 (inactive).

Regarding CAACGAUAUUUGGAUAUCUTT against DPP8, the median seed-adjusted z-score is -0.0209 (inactive).

CGGCCGCUCUAUAAGCUGATT against LLGL1: the median seed-adjusted z-score is -1.13 (active).

With AAUCAAAAGGGAGAACUCATT against HS3ST2, the median seed-adjusted z-score was 0.133 (inactive).

Regarding GGCCUACUGUGGAAUUGGATT against TTC3, the median seed-adjusted z-score was -1.17 (active).

Take GAUGCGAUAUUAAUGGGAATT against SMYD4: the median seed-adjusted z-score was 0.272 (inactive).

For CAGUUGCAUUGGUUCCCAUTT against EZH1, the median seed-adjusted z-score is 0.268 (inactive).

Take GCCCAGAAGUUUAGGGAAATT against TAP1: the median seed-adjusted z-score is -0.506 (inactive).

On to GAUCCGCACGGACUGCUUUTT against ACVRL1, for which the median seed-adjusted z-score was -0.361 (inactive).

For the sequence “GGAUUCAUGAGUCUAUAUATT against SLC25A27”, the median seed-adjusted z-score is 0.0916 (inactive).

Consider CAAGUACCCUGAUAGAGUUTT against ABHD4, for which the median seed-adjusted z-score is -0.054 (inactive).

As to GGAAGAACAUGACAACCAATT against IFIT1, the median seed-adjusted z-score was -0.489 (inactive).
